Only some compounds are listed: those with a hit (about 15% of all), similar ones and a draw of the others.
Sm TGR block = S. mansoni TGR enzyme inhibition; Q962Y6; AID 485364; 360,000 compounds, 3% hits; purified TGR, DTNB reduction, TNB absorbance 405 nm; Potency, µM (titrated, usually from 114 µM), without a hit: at the highest dose activity change, negative = inhibition, most hits filed as inhibitors; note: potency is the fitted concentration of half-maximal effect; % is set by controls: 0 for no effect and ±100 for the full control effect; nearly all actives have a fitted effect of over 60% in size
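TGR 20 nM + NADPH 100 uM (dispensed conc.), cpd preinc 15 min RT; start with NADPH (500 uM addition) then DTNB (15 mM addition). Kinetic TNB absorbance, 405 nm filter. Four-parameter Hill fit across titration.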
HCV inh = inhibitors of hepatitis C virus infection. Huh7.5.1 HCVcc-Cre infection, luciferase reporter, 44 h. Potency, µM (highest dose often 41.8 µM), for the others: at the highest dose activity change, negative = inhibition, usual class: inhibitors. 340,000 compounds, 3.4% hits. AID 651820; note: potency is the fitted concentration of half-maximal effect; % is set by controls: 0 for no effect and ±100 for the full control effect
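A cell-based infection assay in which seeded cells (1,000 per well) receive test compound after 4 h, are inoculated with HCVcc-Cre at approximately 0.5 moi, and are incubated 44 h before luminescence detection.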
Pf growth 48h = inhibits P. falciparum growth in the first generation, 48 h. 310,000 compounds, 5.9% hits. P. falciparum luciferase growth in erythrocytes, 48 h. Potency, µM (highest dose often 28.7 µM), for the others: at the highest dose activity change, negative = inhibition, actives largely listed as inhibitors. AID 504832; note: potency is the fitted concentration of half-maximal effect; % is set by controls: 0 for no effect and ±100 for the full control effect
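Cell-based growth assay: transgenic P. falciparum expressing firefly luciferase, cultured in red cells within RPMI 1640 containing 0.5% w/v Albumax, 24 mM bicarbonate and gentamycin. A drop in luciferase activity indicates inhibition.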
SARS PLP yeast = inhibitors of SARS-CoV papain-like protease in yeast. S. cerevisiae expressing SARS-CoV PLpro, growth rescue. Potency, µM (highest dose often 32.9 µM), without a hit: at the top dose activity, positive = growth rescue, actives largely listed as activators. 330,000 compounds, 0.19% hits. AID 485353; calls by dose curve; note: potency is the fitted concentration of half-maximal effect; 0% is about no effect; nearly all actives have a fitted effect of over 55% in size
HCMV antiviral = human cytomegalovirus inhibition; AID 1259415; 410,000 compounds, 4.5% hits; HFF cells, HCMV-luciferase reporter, 72 h; stronger effect = lower value; activity change, negative = inhibition, % at 57.5 µM; in the data active = activity change below about -60%; inconclusive = no clear call, values can overlap the other calls; inactive = above about -39%; note: % is set by controls: 0 for no effect and ±100 for the full control effect
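Inhibition of viral replication was scored as loss of reporter luminescence in HFFs infected with HCMV-luciferase (MOI 1 PFU/cell) for 72 h; compounds tested at 2 doses, normalized to buffer and Salinomycin controls.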
Pf growth 96h = P. falciparum growth inhibition at 96 hours. P. falciparum luciferase reporter growth, 96 h. Potency, µM (doses to about 28.7 µM), for inactives: at the highest dose activity change, negative = inhibition, hits mostly inhibitors. 320,000 compounds, 6.9% hits. AID 504834; note: potency is the fitted concentration of half-maximal effect; % is set by controls: 0 for no effect and ±100 for the full control effect
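Erythrocytes infected with luciferase-expressing P. falciparum were dispensed at 2% hematocrit and 0.05% parasitemia (final), then incubated with compounds 96 hours at 37 C in 5% CO2. Luminescence after detection reagent addition reported growth.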
* hit, by the source's call; ? = inconclusive; / = no result given; [ ] = remark or other dose. Unless noted, calls come from the whole dose curve; as a rule, active = well fitted curve in the direction sought with a large enough effect; inconclusive = small, poorly fitted or top-dose-only effect, or another doubt; inactive = no such curve, though single readings can be large; an effect the other way counts as inactive or inconclusive.

SMILES	Sm TGR block	HCV inh	Pf growth 48h	SARS PLP yeast	HCMV antiviral	Pf growth 96h
CC(C)C(NC(=O)c1ccc(C(C)(C)C)cc1)C(=O)Nc1ccc(N2CCOCC2)cc1 (stereo unspecified)	6.2%	7.1%	13.1µM*	-3.0%	-5.6	?
Cc1ccc(F)cc1NC(=O)COC(=O)C1CCN(c2ccc(C(F)(F)F)cn2)CC1	-0.2%	9.3%[8.37 µM]	38.1%	-20.5%	9.4	50.1%
COc1ccccc1N(C)S(=O)(=O)c1ccc(C(=O)Nc2ccc(C)cc2C)cc1	-1.6%	?	?	-3.4%	-32.7	?
N#CC(=Cc1ccc(O)cc1)C(N)=C(C#N)C#N	-5.5%	-1.9%	0.1%	/	-36.9	2.7%
COCCNc1nc2c(c(=O)n(C)c(=O)n2C)n1Cc1cccc(C(F)(F)F)c1	0.7%	?	?	1.2%	-35.2	?
Cc1[nH]c2ccccc2c1C(=O)CSc1nc2ccccc2c(=O)n1CCCN1CCOCC1	-4.0%	?	?	4.3%	-73.9*	/
COc1ccc2c(c1)C(=O)N(c1ccccc1OC)C(=O)C2(C)C	-24.0%[11.4 µM]	-16.8%	/	1.7%	-25.6	46.0%
CC1CCCN(c2ncnc3c2nnn3C)C1 (stereo unspecified)	16.8%	/	/	/	-10.7	/
CN(C)CCNC(=O)C(=O)Nc1cc2c3c(c1)CCN3C(=O)CC2	-3.1%	4.4%	18.6%	1.4%	45.1	18.3%
Cc1ccc(C)c(C(=O)Nc2cc(C)nn2-c2nc(C)cc(C)n2)c1	-4.2%	?	13.1µM*	-0.6%	-27.2	?
CCOC(=O)CNC(=S)N(Cc1ccc(C)cc1)Cc1ccc(C)o1	-13.8%	11.9%	-5.7%	7.7%	-81.6*	-23.9%
O=C(Nc1ccc2nc(SCCOc3ccccc3)sc2c1)c1cccs1	0.0%	/	/	/	-22.6	/
COc1ccc(S(=O)Cc2ccc(C(=O)NC3CC3)o2)cc1 (stereo unspecified)	-32.8%	11.7%	11.4%	1.9%	-39.0	-4.7%
CCN(CC)c1ccc(/C=N/c2sc3c(c2C#N)C2CCN3CC2)c(O)c1	1.1%	4.47µM*	-12.3%	0.3%	/	-5.9%
O=C1/C(=C\c2cccc(O)c2O)SC(=S)N1Cc1ccccc1	-4.0%	25.1µM*	?	-8.9%	3.5	?
COc1ccc(-c2nnc(N3CCC(C)CC3)c3ccccc23)cc1	-7.4%	-3.5%	-6.3%	-11.0%	-63.4*	-23.2%
COc1ccc(C2NC(=O)NC(O)(C(F)(F)F)C2C(=O)c2ccc(F)cc2)cc1 (stereo unspecified)	44.7µM*	-0.6%	-10.4%	-2.2%	9.3	/
COCCN(C(=O)C1=COCCO1)c1c(N)n(CC(C)C)c(=O)[nH]c1=O	6.0%	2.6%	-1.2%	-12.7%	-36.3	29.5%
O=C(NC1CCN(S(=O)(=O)c2ccccc2)CC1)c1ccccc1	0.0%	-3.9%	9.6%	-1.6%	1.7	14.7µM*
Cc1cc([N+](=O)[O-])c2ccccc2[n+]1[O-]	12.6µM*	11.2µM*	?	-22.4%	/	-19.5%
COc1ccc(NC(=O)CC2C(=O)N(c3cccc(C)c3)C(=O)N2C2CCCCC2)cc1 (stereo unspecified)	5.2%	2.5%	-16.8%	-5.6%	6.0	-4.5%
COc1ccc2c(CNCc3cccs3)c(C(=O)O)n(Cc3cccc(F)c3)c2c1	-0.7%	/	/	/	-0.8	/
O=C(CCc1ccc(O)c(O)c1)NNC(=S)Nc1ccc(Br)cc1Cl	-26.2%	?	6.3%	0.8%	?	9.0%
O=C(CSc1nc(Nc2ccccc2)nc(N2CCOCC2)n1)Nc1ccc2c(c1)OCCO2	5.2%	-26.8%	9.28µM*	-1.2%	20.6	/
O=C(NC1CCCCC1)c1ccc(CS(=O)Cc2ccc(Cl)cc2)o1 (stereo unspecified)	44.7µM*	3.1%	-7.9%	2.1%	-11.4	7.8%
SMILES	Sm TGR block	HCV inh	Pf growth 48h	SARS PLP yeast	HCMV antiviral	Pf growth 96h
N=c1c[n+](CC23CC4CC(CC(C4)C2)C3)[n-]o1	19.9%	6.3%	?	2.1%	-74.9*	?
COc1ccc(CN2CCN(c3ncc(C(=O)Nc4ccccc4)o3)C2=O)cc1	/	/	/	/	12.2	/
Cc1ccccc1C(=O)Nc1nnc(-c2ccco2)s1	-5.6%	11.2µM*	426.4%	-2.6%	16.0	3.1%
CN1CCCCC1(C)C(=O)NCc1ccc(C(C)(C)C)cc1 (stereo unspecified)	/	/	/	/	-28.7	/
Cc1cc(N2CCOCC2)nc(-c2ccccc2O)n1	7.6%	?	13.8%	11.3%	70.5	2.33µM*
CC1CCC2(CC1)NC(=O)N(Cc1cccc(C(F)(F)F)c1)C2=O (stereo unspecified)	-6.1%	?	6.1%	-3.7%	-28.2	-0.5%
Cc1cccc(-n2c(=O)c3c(c4cc(C)ccc4n3C)n(CC(=O)Nc3ccc(C)c(C)c3)c2=O)c1	0.7%	/	/	/	2.7	/
Cc1cc2ccccc2n1-c1ccc(C(=O)N2CCC(C(=O)NCc3ccc(Cl)cc3)CC2)s1	29.1%	/	/	/	51.3	/
CCOC(=O)C(=CNNc1cccc(Cl)c1)C(=O)OCC	8.91µM*	21.1%	?	-5.4%	23.9	?
Cc1ccc(S(=O)(=O)N[C@@H](Cc2ccccc2)C(=O)CCl)cc1	11.2µM*	-15.4%	-13.8%	-65.1%	21.3	29.8%
COc1ccc(CNC(=O)CCS(=O)(=O)c2ccc3nc(C)sc3c2)cc1	/	/	/	/	32.8	/
Cc1ccc(/C=C/C(=O)c2ccc([N+](=O)[O-])o2)cc1	14.1µM*	0.562µM*	?	0.1%	-79.2*	-9.2%
Cc1ccc(C(O)(COC(=O)C(C)C)COC(=O)C(C)C)c(O)c1	35.5µM*	9.4%	?	-5.2%	-6.9	136.7%
CCOc1ccc(C(=O)N2CC(=O)Nc3ccc(C)cc3C2c2ccc(F)cc2)cc1OCC (stereo unspecified)	1.1%	/	/	/	-13.2	/
O=c1c2ccccc2c(C=Nc2cccc(S(=O)(=O)NCc3ccco3)c2)c(O)n1-c1ccc(Cl)cn1	-13.5%	?	14.7µM*	3.3%	-29.0	?
C[C@@H](NC(=O)c1[nH]cnc1C(=O)Nc1ccccc1F)c1ccccc1	/	/	/	/	-10.7	/
CCN1C[C@@H]2[C@@H]3C(=O)N(C)C(=O)[C@@H]3[C@](Cc3ccccc3)(C1=O)N2C(=O)c1ccc(Cl)cc1	/	15.1%	/	/	-13.3	/
CCCN1C(=O)SC(CC(=O)Nc2ccccc2)C1=O (stereo unspecified)	0.5%	24.6%	24.2%	14.1%	?	?
Nc1nc2nc[nH]c2c(=O)[nH]1	-7.8%	5.01µM*	?	/	/	?
COc1ccc(CNC(=O)CS(=O)Cc2nc(-c3ccccc3C)oc2C)cc1 (stereo unspecified)	?	-15.3%	/	0.6%	20.5	9.5%
COc1cc(C2CC(=O)c3c([nH]c(C(=O)OCCOC(C)C)c3C)C2)cc(OC)c1OC (stereo unspecified)	-1.5%	?	7.38µM*	-2.0%	-63.4*	?

Screens as filed in PubChem.
